Laboratory results published in PubChem BioAssay (EPA / NIEHS).
Inconclusive results are not listed. Active and inactive are the calls of the source. The calls were made as follows, unless noted: active = hit-call score of the fitted dose curve at least 0.9, where 1 is the maximum; inactive = score below 0.9.

How the values were obtained:
[1] = CCTE_Harrill_HTTr_Apoptosis_MCF7: CCTE's 6-hour Apoptosis Assessment for the High-Throughput Transcriptomics (HTTr) Platform, in MCF-7 cells cultured in DMEM + 10% fetal bovine serum, Harrill Lab (AID 2284011)
Outline: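 Cells are dosed with test chemicals at eight concentrations and imaged 6 hours later for caspase-3/7 activity using a green fluorogenic detection reagent. Activity is fitted in both directions against DMSO controls.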

[2] = CCTE_Harrill_HTTr_CellCount_MCF7: CCTE's Cell Proliferation Assessment for the High-Throughput Transcriptomics (HTTr) Platform, Harrill Lab (AID 2284012; active = hit-call score of the fitted dose curve at least 0.9, where 1 is the maximum;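 also: cells exposed to compound for six hours; intended direction is loss of nuclei count meaning fewer cells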)
Outline: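 MCF7 cells exposed 6 hours to an eight-point dilution series; Hoechst-stained nuclei counted by high-content imaging. Bidirectional curve fitting against DMSO baseline.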

[3] = CCTE_Shafer_MEA_acute_burst_number: CCTE's Neural Acute Assay for Single-Electrode Bursts, Shafer Lab (AID 2284013)
Outline: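 Spontaneous network activity of primary rat cortical neurons was recorded extracellularly on microelectrode arrays at 37 C, with 40-min periods before and during exposure to 0.03-40 uM compound on DIV 13 or 15.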

[4] = CCTE_Shafer_MEA_acute_burst_duration_mean: CCTE's Neural Acute Assay for Mean Burst Duration, Shafer Lab (AID 2284014);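 also: hits are decreases in mean burst duration relative to DMSO controls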
Outline: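 Read-out is the per-well percent change in mean burst duration (first to last spike within a single-electrode burst) between 40-min recordings before and after compound. Cultures were primary rat cortical neurons on MEAs, dosed at 0.03-40 uM on DIV 13 or 15.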

[5] = CCTE_Shafer_MEA_acute_per_burst_spike_number_mean: CCTE's Neural Acute Assay for Average Number of Spikes Per Burst, Shafer Lab (AID 2284015);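 also: hits are decreases in mean spikes per burst versus baseline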
Outline: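 Rat primary cortical neurons on 48-well MEAs (DIV 13 or 15) were treated with 0.03-40 uM compound at 37 C. Mean spikes per burst over 40 min were recorded before and after exposure and expressed as percent change from baseline, relative to DMSO.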

[6] = CCTE_Shafer_MEA_acute_interburst_interval_mean: CCTE's Neural Acute Assay for Mean Interburst Interval, Shafer Lab (AID 2284016);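 also: percent change of mean interburst interval versus each well's own pre-dose baseline; curves fitted for decrease in interburst interval relative to DMSO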
Outline: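 Rat primary cortical neurons on 48-well MEAs at DIV 13 or 15 were exposed acutely to 0.03-40 uM. Spikes detected at 8x rms noise, 37 C. Mean interburst interval from 40 min recordings expressed as percent change from 40 min pre-treatment baseline.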

[7] = CCTE_Shafer_MEA_acute_burst_percentage_mean: CCTE's Neural Acute Assay for Percentage of Spikes in a Burst, Shafer Lab (AID 2284017);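 as to AC50: curve fitted for loss of signal so potency reflects decreased burst percentage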
Outline: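 Primary rat cortical neurons on 48-well MEA plates, treated on DIV 13 or 15 at 0.03-40 uM. Spikes detected at 8x rms noise at 37C; percent change from 40-min baseline to 40-min post-dose recording, fitted versus DMSO.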

[8] = CCTE_Shafer_MEA_acute_burst_percentage_std: CCTE's Neural Acute Assay for Standard Deviation of Burst Percentage, Shafer Lab (AID 2284018);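 also: fitted in the negative direction so actives lower burst percentage SD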
Outline: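 Value is percent change from baseline in the across-electrode SD of spikes-in-bursts percentage, wells with >/= 10 active electrodes. Acute 40-min exposure to 0.03-40 uM on DIV 13 or 15 rat cortical cultures, recorded at 37 C after 40-min baseline.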

[9] = CCTE_Shafer_MEA_acute_per_network_burst_spike_number_mean: CCTE's Neural Acute Assay for Average Number of Spikes in a Network Burst, Shafer Lab (AID 2284019);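 as to AC50: curve fitted for loss of signal so actives reduce spikes per network burst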
Outline: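 Read-out is mean spike count per network burst, taken as percent change between a 40-min pre-exposure and a 40-min post-exposure recording per well. Rat primary cortical neurons on MEAs at 37 C, DIV 13 or 15; compounds at 0.03-40 uM.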

[10] = CCTE_Shafer_MEA_acute_per_network_burst_spike_number_std: CCTE's Neural Acute Assay for Standard Deviation of Number of Spikes in a Network Burst, Shafer Lab (AID 2284020);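 also: fitted for decrease in spike-number SD versus DMSO so actives lower it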
Outline: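 Spontaneous network activity of primary rat cortical neurons is recorded extracellularly before and after a 40-min compound exposure (0.03-40 uM) at 37 C. The endpoint is the well's percent change in burst spike-number SD.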

[11] = CCTE_Shafer_MEA_acute_per_network_burst_electrodes_number_mean: CCTE's Neural Acute Assay for Mean Number of Electrodes in a Network Burst, Shafer Lab (AID 2284021);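 also: curves fitted for decreases only so hits reduce electrodes per burst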
Outline: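 Cultures of rat cortex neurons were exposed on DIV 13 or 15 to compounds at 0.03-40 uM in at least three wells each. Activity over 40 min before and 40 min after exposure at 37 C gave the percent change in electrodes per network burst.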

[12] = CCTE_Shafer_MEA_acute_network_burst_percentage: CCTE's Neural Acute Assay for Percentage of Network Bursts, Shafer Lab (AID 2284022);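 also: curves fitted for loss so actives lower network burst percentage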
Outline: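 Cortical neurons from rat were grown over microelectrode arrays and used on day 13 or 15 in vitro. Wells with at least 10 active electrodes received test chemical at 0.03-40 uM. Activity during 40 min of exposure was compared with the preceding 40-min baseline.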

[13] = CCTE_Shafer_MEA_acute_synchrony_index: CCTE's Neural Acute Assay for Synchrony, Shafer Lab (AID 2284027);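 also: network synchrony index of spontaneous spiking in primary rat cortical neurons on MEAs; fitted for loss of signal so actives lower synchrony relative to DMSO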
Outline: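 Primary rat cortical neurons on 48-well MEAs, dosed at 0.03–40 uM on DIV 13 or 15. Spikes are recorded for 40 min at 37C before and after exposure, and synchrony index (0–1) is expressed as percent change from baseline per well.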

[14] = target: Estrogen receptor (Homo sapiens) (UniProt P03372); experiment: CCTE_Deisenroth_AIME_384WELL_LUC_Active: CCTE's 384-well Estrogen Receptor Transactivation Assay with AIME metabolic competence (ERTA luciferase; metabolism positive), Deisenroth Lab (AID 2284030; active = hit-call score of the fitted dose curve at least 0.9, where 1 is the maximum)
Outline: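 In this metabolism-positive format, a 2-hour exposure to alginate-immobilized rat S9 precedes a 24 hour luciferase transactivation readout in VM7Luc4E2 cells. Dosing spans 10 concentrations from 0.002 to 200 uM.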

[15] = CCTE_Shafer_MEA_dev_firing_rate_mean: CCTE's Neural Network Formation Assay for Mean Firing Rate, Shafer Lab (AID 2284031)
Outline: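 Primary rat cortical neurons on 48-well MEA plates, exposed from plating day 0 with dosing renewed on DIV 5 and 9. Mean well firing rate over active electrodes, recorded days 5, 7, 9, 12, summarised as trapezoidal AUC.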

[16] = CCTE_Shafer_MEA_dev_per_burst_spike_percent: CCTE's Neural Network Formation Assay for Percent of Spikes in a Burst, Shafer Lab (AID 2284032)
Outline: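 Rat primary cortical neurons on 16-electrode MEA wells, dosed from plating day 0 for 12 days with renewal on DIV 5 and 9; spikes-in-bursts percentage averaged over bursting electrodes, collapsed as AUC across days 5, 7, 9, 12; loss direction versus DMSO.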

Sequence of Estrogen receptor (Homo sapiens) (P03372 whole entry, looked up): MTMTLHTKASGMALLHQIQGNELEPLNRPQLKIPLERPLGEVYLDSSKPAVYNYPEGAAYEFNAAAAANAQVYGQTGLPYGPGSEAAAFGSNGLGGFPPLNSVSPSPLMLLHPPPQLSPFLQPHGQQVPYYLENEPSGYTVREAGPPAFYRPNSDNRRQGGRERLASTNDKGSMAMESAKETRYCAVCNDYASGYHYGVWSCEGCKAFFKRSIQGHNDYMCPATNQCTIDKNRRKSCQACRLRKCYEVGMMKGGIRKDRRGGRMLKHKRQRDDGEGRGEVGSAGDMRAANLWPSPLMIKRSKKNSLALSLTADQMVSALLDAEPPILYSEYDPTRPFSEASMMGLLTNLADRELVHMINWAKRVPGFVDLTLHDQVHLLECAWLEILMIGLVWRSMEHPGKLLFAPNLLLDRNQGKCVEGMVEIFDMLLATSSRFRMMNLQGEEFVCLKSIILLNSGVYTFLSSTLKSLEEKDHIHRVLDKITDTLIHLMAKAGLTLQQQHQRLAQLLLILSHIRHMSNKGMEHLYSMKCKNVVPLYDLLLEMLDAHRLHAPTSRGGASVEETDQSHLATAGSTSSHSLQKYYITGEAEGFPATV

CC1=C(C)S(=O)(=O)CCS1(=O)=O
outcome [1]: inactive
outcome [2]: inactive
outcome [3]: inactive
outcome [4]: inactive
outcome [5]: inactive
outcome [6]: inactive
outcome [7]: inactive
outcome [8]: inactive
outcome [9]: inactive
outcome [10]: inactive
outcome [11]: inactive
outcome [12]: inactive
outcome [13]: inactive
outcome [14]: inactive

Cc1c(C)c2c(c(C)c1O)CCC(C)(COc1ccc(CC3SC(=O)NC3=O)cc1)O2 (stereo not given)
outcome [1]: inactive
outcome [3]: inactive
outcome [4]: inactive
outcome [5]: inactive
outcome [6]: inactive
AC50 [7]: 32.9 µM (active)
AC50 [8]: 33.1 µM (active)
AC50 [9]: 3.02 µM (active)
AC50 [10]: 0.517 µM (active)
outcome [11]: inactive
outcome [12]: inactive
AC50 [13]: 35.5 µM (active)

OCC(CO)n1cnc(-c2ccc(F)cc2)c1-c1ccnc(Oc2ccccc2)n1
outcome [1]: inactive
outcome [3]: inactive
outcome [4]: inactive
outcome [5]: inactive
outcome [6]: inactive
outcome [7]: inactive
outcome [8]: inactive
outcome [9]: inactive
outcome [10]: inactive
outcome [11]: inactive
outcome [12]: inactive
outcome [13]: inactive

CC(N)=O
outcome [1]: inactive
outcome [2]: inactive
outcome [3]: inactive
outcome [4]: inactive
outcome [5]: inactive
outcome [6]: inactive
outcome [7]: inactive
outcome [8]: inactive
outcome [9]: inactive
outcome [10]: inactive
outcome [11]: inactive
outcome [12]: inactive
outcome [13]: inactive

CCCCCCC(CCCCCCCCCCC(=O)OCC(COC(C)=O)OC(C)=O)OC(C)=O (stereo not given)
outcome [1]: inactive
outcome [14]: inactive

C#CC(O)C(CC)CCCC (stereo not given)
outcome [2]: inactive

CN(C)C(=O)NC1(c2ccccc2)CCN(CCC[C@]2(c3ccc(Cl)c(Cl)c3)CCCN(C(=O)c3ccccc3)C2)CC1
outcome [1]: inactive
outcome [3]: inactive
AC50 [4]: 1.07 µM (active)
AC50 [5]: 9.1 µM (active)
outcome [6]: inactive
AC50 [7]: 7.4 µM (active)
AC50 [8]: 1.83 µM (active)
outcome [9]: inactive
AC50 [10]: 7.62 µM (active)
AC50 [11]: 2.99 µM (active)
AC50 [12]: 7.5 µM (active)
AC50 [13]: 6.12 µM (active)

CCCCCCC(C=O)=Cc1ccccc1
outcome [2]: inactive

OCC(O)CO
outcome [1]: inactive
outcome [15]: inactive
outcome [16]: inactive

O=C(Oc1ccccc1)c1cccc(C(=O)Oc2ccccc2)c1
outcome [2]: inactive

CC(=O)CC(c1ccccc1)c1c(O)c2ccccc2oc1=O (stereo not given)
outcome [1]: inactive
outcome [2]: inactive
outcome [15]: inactive
outcome [16]: inactive
